Results filed as inconclusive are left out. Values without a mark were called inactive. Activity calls are given as the source filed them. Calls follow the shape of the dose curve; as a rule, active = well fitted inhibition curve with a large enough effect in the signal ratio in the repeat runs (not every such curve was filed as active); inconclusive = weak or mixed curves, or effect the other way; inactive = no such curve, though single readings can be large or run the other way; the % refers to the signal ratio.
The compounds below were run against Androgen receptor (Homo sapiens) (UniProt P10275) (assay: qHTS assay to identify small molecule antagonists of the androgen receptor (AR) signaling pathway (AID 743035)). Conditions: HEK293 AR-UAS-bla, R1881-stimulated, beta-lactamase FRET, 16 h; series mostly up to 58.5 µM; activity change, negative = inhibition: at the top concentration.
Sequence of Androgen receptor (Homo sapiens) (P10275 whole entry, looked up): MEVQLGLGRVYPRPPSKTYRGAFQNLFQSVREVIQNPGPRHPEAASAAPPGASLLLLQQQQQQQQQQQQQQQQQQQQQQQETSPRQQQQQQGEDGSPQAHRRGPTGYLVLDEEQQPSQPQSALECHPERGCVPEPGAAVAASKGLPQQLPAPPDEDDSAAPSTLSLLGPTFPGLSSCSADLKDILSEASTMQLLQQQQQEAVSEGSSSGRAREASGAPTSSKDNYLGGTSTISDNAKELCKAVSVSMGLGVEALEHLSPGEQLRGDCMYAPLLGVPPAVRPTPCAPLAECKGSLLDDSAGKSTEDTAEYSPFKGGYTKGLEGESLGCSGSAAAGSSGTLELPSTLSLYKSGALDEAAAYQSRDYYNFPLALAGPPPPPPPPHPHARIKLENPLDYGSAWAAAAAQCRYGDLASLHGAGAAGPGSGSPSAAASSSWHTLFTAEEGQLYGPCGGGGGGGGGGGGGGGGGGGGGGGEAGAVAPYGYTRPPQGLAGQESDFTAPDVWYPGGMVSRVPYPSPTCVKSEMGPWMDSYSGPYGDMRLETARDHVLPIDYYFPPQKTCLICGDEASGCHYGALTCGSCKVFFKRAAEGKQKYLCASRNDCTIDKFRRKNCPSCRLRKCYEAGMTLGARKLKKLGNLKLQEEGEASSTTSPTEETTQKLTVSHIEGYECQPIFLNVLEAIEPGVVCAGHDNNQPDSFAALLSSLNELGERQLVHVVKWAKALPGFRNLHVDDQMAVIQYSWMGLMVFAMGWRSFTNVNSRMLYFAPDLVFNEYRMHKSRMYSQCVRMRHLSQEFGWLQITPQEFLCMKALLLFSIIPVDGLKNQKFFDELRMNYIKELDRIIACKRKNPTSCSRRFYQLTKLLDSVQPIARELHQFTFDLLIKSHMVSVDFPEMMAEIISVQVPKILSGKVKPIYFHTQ
Procedure, shortened: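 Antagonist mode: AR-bla HEK293 cells co-treated with test compounds and agonist R1881 for 16 h at 37C, 5% CO2. Beta-lactamase activity read as FRET fluorescence after 2 h room-temperature substrate loading.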
For Oc1ccc(Cl)c2cccnc12, the Potency was 19000 nM (active).
With Cc1cc(C)cc(N)c1 the “activity change, negative = inhibition” value was 4.92% [at 78.9 µM].
With NC(=O)c1ccncc1 the “activity change, negative = inhibition” value was 1.43% [at 78.9 µM].
With C=C(C)[C@@H]1CCC2=CCC[C@@H](C)[C@]2(C)C1 the “activity change, negative = inhibition” value was -19.3%.
COc1cc(C(=O)NC2CCN(C)CC2)ccc1Nc1ncc2c(n1)N(C1CCCC1)CC(F)(F)C(=O)N2C was tested, and the Potency was 3.2 nM (active).
O=C(OC(=O)c1ccccc1)c1ccccc1 was tested, and the “activity change, negative = inhibition” value was 0.528% [at 78.9 µM].
C1COC1 was tested, and the “activity change, negative = inhibition” value was 3.66%.
O=C(/C=C/c1ccccc1)OCCc1ccccc1 was tested, and the “activity change, negative = inhibition” value was 11.6%.
CC[C@]1(O)C[C@H]2CN(CCc3c([nH]c4ccccc34)[C@@](C(=O)OC)(c3cc4c(cc3OC)N(C=O)[C@H]3[C@@](O)(C(=O)OC)[C@H](OC(C)=O)[C@]5(CC)C=CCN6CC[C@]43[C@@H]65)C2)C1 was tested, and the Potency was 33.8 nM (active).

Source: PubChem BioAssay (Tox21)
% is scaled to controls: 0 for no effect and ±100 for the full control effect; potency is read from the fitted curve at half-maximal effect.
